# Test results from ChEMBL document CHEMBL4513216, “Probing the Open Global Health Chemical Diversity Library for Multistage-Active Starting Points for Next-Generation Antimalarials” (ACS Infect Dis, 2020).
# About 8,600 (12%) of roughly 69,000 compounds showed an effect of 50% or more. This is one part of a sample in which strong results are shown more often than they occur.
# Test system: Plasmodium berghei
# Assay: Screen against P. berghei liver stage (PbLuc), transformed with Luciferase, at 10uM
# Assay type: functional, HepG2
# Conditions: tested at 10 uM
row,Structure (SMILES),INHIBITION [%]
1,CC(C)c1nsc(N2CCSCC2)n1,-8
2,c1cc2c(cc1Cn1cc(C3CCOC3)nn1)CCCO2 (stereo unspecified),46.7
3,O=C(NCc1cccnc1N1CCCCC1)c1ccc2cc[nH]c2c1,2.7
4,CC(C)(C)CN1CCCC(c2nccnc2Nc2cnccn2)C1 (stereo unspecified),51.7
5,CN(C)S(=O)(=O)N1CCC2(CCCN(Cc3ccc(F)cc3)C2=O)C1 (stereo unspecified),36.8
6,O=C1CCCC2=Nc3nonc3NC(c3ccccc3F)C12 (stereo unspecified),12.3
7,COCCc1noc(CN2CCN(c3ccc(OC)cc3)C(=O)C2C)n1 (stereo unspecified),3.3
8,Cc1csc(C(Cc2ccsc2)NC(=O)C2CCN(S(C)(=O)=O)CC2)n1 (stereo unspecified),-11.7
9,CCC(CNC(=O)c1ccc(=O)[nH]n1)N1CCc2ccccc2C1 (stereo unspecified),28.5
10,CCC1=N[C@@]2(CC[C@@H]3CN(CC(=O)N(C)C)C[C@@H]32)C(=O)N1CC(C)C,29
11,COCc1cnc2n1CCN(C(=O)c1cc3ccccc3o1)C2C (stereo unspecified),62
12,CC(C)OCc1cccc(CNc2cnn(C)c(=O)c2Cl)c1,85.2
13,CN(Cc1ccncc1)C(=O)NCc1cn(-c2ccccc2)nn1,56.3
14,O=C(Nc1ccccc1)C1=NOC2(CCCN(C(=O)C3CCCC3)C2)C1 (stereo unspecified),-31
15,CC(C)c1nc(C(=O)N2CCOCC2CC(=O)c2ccco2)cs1 (stereo unspecified),37.4
16,CCn1cnnc1CNS(=O)(=O)N1CCCC1c1ccco1 (stereo unspecified),-120
17,CN(CCn1ccc2ccccc21)C(=O)Cc1n[nH]c(=O)[nH]1,5.38
18,Cc1cc(C)cc(-c2cccc(CC3(C(=O)O)CCOCC3)c2)c1,38.7
19,O=C(c1cnns1)N1CCN(Cc2ccc(F)cc2Cl)CC1,-18.2
20,O=C(C1CCOC1)N1C[C@H]2CN(Cc3cccc(F)c3)C(=O)[C@H]2C1 (stereo partly specified),34.9
21,CCn1nc(C)c(S(=O)(=O)Nc2cccc(C(=O)O)c2C)c1C,62.4
22,Cc1ccc(CN2CC[C@@H]3OCCN(Cc4ccncc4)[C@H]3CC2)s1,58.3
23,NC(=O)NC(=O)CCSc1ccccc1Cl,55.9
24,c1cc(CNCc2ccnc(N3CCOCC3)c2)c2c(c1)OCO2,-35.2

row,Structure (SMILES),INHIBITION [%]
1,CC(C)c1nc(CN(C)C2CCN(Cc3nnc(C4CC4)o3)C2)no1 (stereo unspecified),-25.9
2,NC(=O)NC(=O)CCN1CCN(CC2CC2)c2ccccc21,62.4
3,CCc1nc(C)c(C(=O)N[C@@H]2c3ccccc3C[C@@H]2O)o1,-5.22
4,O=S(=O)(c1cccnc1)N1C[C@H]2CCC[C@@]2(COc2ccccn2)C1,38.5
5,CC(C)(C)NC(=O)CN1CCCN(Cc2cc(C#N)ccc2F)CC1,-24.9
6,CCc1ccc(NC(=O)N2C[C@@H]3C[C@H](C(=O)NC4CCC4)[C@H](C2)O3)cc1,-50
7,CN(C)[C@H]1C[C@@H](Cc2cc(CO)on2)C1(C)C,-17.1
8,COCCN1CCN(Cc2ccc(F)c(C)c2)[C@H]2CS(=O)(=O)C[C@H]21,28.5
9,Cc1cccc(N2CCN(C(=O)CCc3c(C)noc3Cl)CC2)c1,45.7
10,CCCC(=O)NCCc1nc2cc(-c3ccc(OC)cc3)ncn2n1,-3
11,CCN(CC)C(=O)[C@@H]1C[C@@H](NC(=O)c2ccoc2)CN1C,6.88
12,CC(=O)NCC(=O)N1CCN(Cc2cccnc2)c2ncccc2C1,-14
13,CS(=O)(=O)N1C[C@@H](O)[C@H](N2CCN(c3ccccc3)CC2)C1,-18.8
14,Cn1ccnc1CN1CCC2(CC(=O)N(c3ccsc3)C2)C1 (stereo unspecified),53.2
15,CCS(=O)(=O)N1CCc2c(cnc(-c3cccnc3)c2C(=O)O)C1,-1.26
16,CCCN1CCc2nc(SCc3ccccc3)[nH]c(=O)c2C1,17.7
17,CC(C)c1cc(N[C@H](C(N)=O)C(C)C)n2nccc2n1,55.2
18,Cc1cnn(CC2CCCCN2C(=O)c2cccnc2N(C)C)c1 (stereo unspecified),15.5
19,COc1ccc(C[C@H]2CN(c3cc(OC)ncn3)CC[C@@H]2OC)cc1,55.5
20,c1ccc(CCCN2CC(n3cccn3)C2)cc1,-5.81
21,CN1CCOC(CNCc2csc(C3CCCCC3)n2)C1 (stereo unspecified),13.6
22,O=C(CN1CCCc2cc(F)cc(F)c21)Nc1ccc(Br)cn1,-5.57
23,CN1CCC2(COCc3cnc(-c4ccccc4)nc32)C1 (stereo unspecified),-6.97
24,O=C1CNc2ncnc(Nc3cnn(Cc4ccc(F)cc4)c3)c2N1,65.8

row,Structure (SMILES),INHIBITION [%]
1,COc1ccc2c(c1)OC1(CCN(Cc3ccc(C)cc3)CC1)CC2=O,31.2
2,Cc1cc(CNC2(c3ccc(Cl)cc3)CC2)no1,16.8
3,COc1ccc(CC2CN(C3CCSCC3)CCO2)cc1 (stereo unspecified),35.4
4,CSCC(CCO)NC(=O)Nc1cc(F)ccc1C (stereo unspecified),50.4
5,c1cc(CN2CCCC(c3nnc(-c4cnccn4)o3)C2)ccn1 (stereo unspecified),26.8
6,COCCN(Cc1ccccc1)C(=O)c1csc(-c2nnc[nH]2)n1,24.7
7,c1ccc(OCC2CC3(CCN(c4ncccn4)CC3)CO2)nc1 (stereo unspecified),-34
8,c1cnc2c(-c3nccn3C[C@@H]3CCCN4CCCC[C@H]34)cccc2c1,20.2
9,Cc1occc1C(=O)N1CCn2c(COCC3CC3)cnc2C1C (stereo unspecified),39.3
10,Nc1ccc(CC2COc3ccccc3C2)cn1 (stereo unspecified),56.3
11,O=C(O)C1CCCN1c1nc(C2CC2)cc(C(F)(F)F)n1 (stereo unspecified),14.3
12,CCc1cc(NC2CCC(O)CC2)n2nc(C)c(C)c2n1 (stereo unspecified),25.1
13,Cc1cc(NCCNS(C)(=O)=O)nc2cc3c(cc12)CCC3,-6.88
14,O=C1CN(C(=O)C2CCC3(CC2)CNC(=O)c2ccccc2O3)CCN1 (stereo unspecified),43.6
15,NC(=O)c1cccc2nc([C@H]3CCN(Cc4ccccc4F)C3)[nH]c12,14.9
16,Cn1ncc(N2CCC(CNC(=O)[C@@H](N)C3CCCCC3)CC2)cc1=O,8.53
17,CCc1cnc(CN2CCC(N(Cc3noc(CC)n3)C(C)=O)C2)o1 (stereo unspecified),-15.5
18,CCc1nc(N)nc(NCCC(=O)N2CCCC2)c1C,62.8
19,CCc1nc(CN(C(C)=O)C2CCN(Cc3csc(C)n3)C2)no1 (stereo unspecified),-13.5
20,Cc1cccc(OCCC(=O)N2CCCN(C(N)=O)CC2)c1C,15.5
21,CCc1nc(CCn2ccc3nc(OC)c(C#N)cc3c2=O)no1,32.3
22,Cc1nnc(NC(=O)NCc2ccc(OC(C)C)nc2)s1,21.5
23,Cc1nn(C)c(C)c1C1CCCN1C(=O)c1cc(C(N)=O)cs1 (stereo unspecified),-11.2
